According to the supplement of paper PMC12632987:

T1: USP38, Q8NB14
T1 chain: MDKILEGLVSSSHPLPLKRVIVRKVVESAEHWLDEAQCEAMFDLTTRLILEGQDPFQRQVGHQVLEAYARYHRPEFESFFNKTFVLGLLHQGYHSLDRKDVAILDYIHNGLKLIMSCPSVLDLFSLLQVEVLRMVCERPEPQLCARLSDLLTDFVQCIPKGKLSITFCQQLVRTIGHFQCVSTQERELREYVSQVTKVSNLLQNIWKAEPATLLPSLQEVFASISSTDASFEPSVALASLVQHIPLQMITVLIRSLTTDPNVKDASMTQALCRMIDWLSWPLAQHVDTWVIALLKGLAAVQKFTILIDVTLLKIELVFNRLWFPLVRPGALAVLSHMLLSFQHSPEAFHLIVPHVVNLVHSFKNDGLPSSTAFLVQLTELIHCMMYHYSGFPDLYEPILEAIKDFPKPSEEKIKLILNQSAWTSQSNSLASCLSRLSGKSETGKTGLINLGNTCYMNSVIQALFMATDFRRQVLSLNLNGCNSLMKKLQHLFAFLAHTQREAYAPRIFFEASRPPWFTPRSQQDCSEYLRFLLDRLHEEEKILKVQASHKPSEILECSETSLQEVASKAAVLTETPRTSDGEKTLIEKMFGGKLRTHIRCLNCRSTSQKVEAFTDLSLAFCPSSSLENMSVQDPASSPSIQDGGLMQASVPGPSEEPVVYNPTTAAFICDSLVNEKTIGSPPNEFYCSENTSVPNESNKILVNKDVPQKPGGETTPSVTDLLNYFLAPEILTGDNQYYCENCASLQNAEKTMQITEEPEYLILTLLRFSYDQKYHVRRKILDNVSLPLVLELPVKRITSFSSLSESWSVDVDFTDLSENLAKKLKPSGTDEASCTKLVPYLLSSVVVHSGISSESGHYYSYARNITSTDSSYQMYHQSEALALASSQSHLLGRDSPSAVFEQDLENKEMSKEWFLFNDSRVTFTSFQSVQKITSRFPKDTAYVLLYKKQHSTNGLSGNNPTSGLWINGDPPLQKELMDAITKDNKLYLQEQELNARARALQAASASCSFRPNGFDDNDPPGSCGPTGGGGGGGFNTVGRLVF

B1: usp_38_diff_out_5_164_611 (protein)
chain: EVERIREEFEARADATLAALRALLAQARADPATARAALAQAEALVDDLADFYVEAVEEVNEADPSKVEEFLREASRRLEELSALVAELRALARAQAEAEA
B2: usp_38_diff_out_5_91_617 (protein)
chain: EEERRRLIELAEEAAELLKKAAELLEKGEDYTEAVKKAIELLKELAKLLAGGDSRERRLSLTAAGMAEALEELDKYPKELQIAMLKAMADVAKEMAEQLR
B3: usp_38_diff_out_5_91_615 (protein)
chain: EERRKELIKKAKEAAKKLKEAAELLEKGEDYTKEIEEAIKLYKELAEALAGGNARERRLSLTAAGAAIALEKLDEYPKELQIAMLKAHAEVTKQMAEELE
B4: usp_38_diff_out_5_164_607 (protein)
chain: GVEEALKELEKTAEELKKKLKELLEEAKKNPEKLDEYKKKITEAVNEAIDKINEITTKALEAHPEQADEILRHYDEVVTEMLTEYNAALEELEKLKKEAA
B5: usp_38_diff_out_9_172_624 (protein)
chain: DLESKRFKIQWLLADAIDLLQKIAKKADEENKKKLIEAAMLLLKASQLVVEGGDKEEILKLLEEAKKLVKELAKKDPKNKKELEEAIKLIEEAIKLVKEL
B6: usp_38_diff_out_5_164_606 (protein)
chain: MVEEALKRMEEIAKELEAKLKALLAEAKKNPAKLAEYEKQITDATNEALDELNEITTKALEANPEKADEILEHYDRVVTRMLTAYNAAKAELAALKKEAA
B7: usp_38_diff_out_5_164_608 (protein)
chain: GVEEALEELRKIREELEKKLKELLEKAKENPEKLEEYKKEITKAMDEAIDKMNEITTRALEAHPERAEEILREYDEEVTKMLKEYNEVMEKLKKLEEEYK
B8: usp_38_diff_out_5_91_614 (protein)
chain: EERRKKLIEKAEEAAKKLEEAAKRLEAGEDYTKDIEEAIELYREIAAALADGDARERRLSLTAAGMALALEKLGEYPKDLQIAMLKAHADVAKEMAEQLK
B9: usp_38_diff_out_5_164_612 (protein)
chain: AVEAIRAEFEAAADAALAELKALLAEAKADPSKVEEKLKEAEAVLDELLDLLVEATERVAEEDPSQVEAFLREADARLEELLGIIAEIRELARKVREAKA
B10: usp_38_diff_out_5_80_613 (protein)
chain: SLLEEARRLAEEALKAEDLETFEELLKQLVETVRRAAEEALERGTLDETVRELSGILLELDKEVRKSSNKEKKKLAKEYLNQAVDVLAAAELRALEREAA
B11: usp_38_diff_out_9_42_629 (protein)
chain: RKELEERLLELIRETGEVLREAEEVLRELREVDPEAARRFRREVAELLDKIDDKLLKAQRLLLQDESKYPEAQAALDEAERLVEELRRLAEEWRRRLKER
B12: usp_38_diff_out_5_91_623 (protein)
chain: AERREEAVRLAKEAAEYLKKAAELLEAGEDYTEEIKRAREALTRAAELLAKGNAREQRLALTAAGMAEALDELPRYSKELQIAMLKELADVAKELAEQLA
B13: usp_38_diff_out_5_164_610 (protein)
chain: GVEELLKEMEEIKKETLEKLDKLLEEAKKNPEKLDEYKKEINELTNEAIDKMNELTTEALELDPERAEEILRHYDEIMTELLTHKQKVLDEIEKLKKEKE
B14: usp_38_diff_out_9_42_625 (protein)
chain: MKELEEKREETLKLIAEAGRYVDEVIERLAKLDPELARELRREAAEAHDKIVELTQEANKYYLAGEETKEEFLAKLDEIKKIVDELRKRAEELLAAAEAA
B15: usp_38_diff_out_5_91_621 (protein)
chain: EERRKELIKLAEEAAKLLEKAAELLEKGEDYTEAIKKAIELYKKLAEELKGGGPRERRLSLTAAGAAIALEELPKYSKELQIAMLKELADVTKELAEELK
B16: usp_38_diff_out_5_91_616 (protein)
chain: EEERKKIIEKAEELARLLKEAAELLEKGEDYTENIKRAIKLAEELAKALAGGDARERRLSLTFAGLAEALKEIENYPKELQIAMLKAHADVAEEAAELLK
B17: usp_38_diff_out_5_91_618 (protein)
chain: AEARAEQIRLAEEAARLLEEAARRLEAGEDYTADVERAIALFRELAAALAGGDARQRRLSLTAAGLALALEELPRYSRELQIAMLRAHADVARAMAEELR
B18: usp_38_diff_out_5_164_609 (protein)
chain: MVEEKLKEMEEIRDETIEKLDELLEEAKKNPEKLEEIKKEINELTEEAIDKMNELTTEALEADPERAEEILKHYDELMTELLTHKKEVLEEIEKLKKEKE
B19: usp_38_diff_out_5_91_622 (protein)
chain: EETRKEAVKLAKEAAEALKKAAELLEKGEDYTEELKKAYEALTKLAELLAKGDAREQRLALTAAGIAEALKELPRYPKELQIAMLKELADVAKELAEQLE

Molecular target: T1, USP38, Q8NB14
Experiment: median log2 fold change of GCK-ALFA target abundance (FLAG IP / Myc IP barcode read proportion) (log2 ratio); each designed protein is fused to an ALFA-tag nanobody in HEK293 cells to bring the named protein to FLAG-tagged glucokinase (GCK); Myc marks an untargeted standard; higher = target protein stabilised (more abundant)
Details: target protein: 3xFLAG-MCP-GCK-ALFA reporter; HEK293 landing pad (RPLP)
Procedure, shortened: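 Sequencing of reverse-transcribed, amplified circular RNA barcodes from anti-FLAG and anti-Myc immunoprecipitates provided the readout for an ALFA-nanobody-fused binder library recombined into HEK293 landing-pad cells. Those cells were induced with 2 μg mL^−1 doxycycline, transfected with a plasmid expressing a FLAG-tagged target and a Myc-tagged standard, and lysed after 48 h. Target abundance is the per-binder median log2 ratio of FLAG to Myc barcode read proportions. Only barcodes at a proportion of ≥10^−7 in both replicates and binders with ≥3 barcodes per replicate were kept, with a 10^−6 pseudocount added before the two replicates were pooled.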

Row | Binder | median log2 fold change
1 | B1 | -0.198
2 | B2 | 0.486
3 | B3 | 0.0701
4 | B4 | -0.164
5 | B5 | -0.076
6 | B6 | -0.164
7 | B7 | 0.0441
8 | B8 | 0.105
9 | B9 | -0.239
10 | B10 | -0.169
11 | B11 | -0.63
12 | B12 | 0.1
13 | B13 | -0.17
14 | B14 | 0.146
15 | B15 | 0.214
16 | B16 | 0.153
17 | B17 | 0.0905
18 | B18 | 0.206
19 | B19 | 0.0965
